These molecules were tested on Vero E6 infected with SARS-CoV-2 (assay: SARS-CoV-2 infection rate relative to infected DMSO; higher = more infection, active = 60 or less). Conditions: 24 h.
With `Cc1c(C)c2c(c(C)c1O)CCC(C)(C(=O)O)O2` (centres undefined) [trolox] (0.833333 µM) the SARS-CoV-2 infection rate was 98.5% (inactive).
`C#C[C@]1(OC(C)=O)CC[C@H]2[C@@H]3CCC4=CC(=O)CC[C@@H]4[C@H]3CC[C@@]21C` [norethindrone-acetate] (10 µM) was tested, and the SARS-CoV-2 infection rate was 106% (inactive).
For `CC[N+](CC)(CCNC(=O)C(=O)NCC[N+](CC)(CC)Cc1ccccc1Cl)Cc1ccccc1Cl` [ambenonium] (10 µM), the SARS-CoV-2 infection rate was 106% (inactive).
With `O=C(Nc1ccc(S(=O)(=O)C(F)(F)F)cc1)C1=CCN(c2ncccc2C(F)(F)F)CC1` (10 µM) the SARS-CoV-2 infection rate was 108% (inactive).
`CC1(N2CCC(n3c([C@@H]4CCCNC4)nc4ccccc43)CC2)CCCCCCC1` (10 µM) was tested, and the SARS-CoV-2 infection rate was 22% (active).
`O=C1Cc2c([nH]c3ccc(Br)cc23)-c2ccccc2N1` [kenpaullone] (10 µM) was tested, and the SARS-CoV-2 infection rate was 69.5% (inactive).
`O=C(CCCN1CC=C(n2c(=O)[nH]c3ccccc32)CC1)c1ccc(F)cc1` [droperidol] (10 µM) was tested, and the SARS-CoV-2 infection rate was 112% (inactive).
`COC(=O)[C@H](CC(C)C)NC(=O)c1ccc(NC[C@@H](N)CS)cc1-c1cccc2ccccc12` (10 µM) was tested, and the SARS-CoV-2 infection rate was 115% (inactive).
With `COc1cc(C)c(/C=C/C(C)=C/C=C/C(C)=C/C(=O)O)c(C)c1C` [acitretin] (10 µM) the SARS-CoV-2 infection rate was 116% (inactive).
In the case of `N#Cc1ccc(-c2csc(NN=C3CCCC3)n2)cc1` [remodelin] (10 µM), the SARS-CoV-2 infection rate was 100% (inactive).
In the case of `O=C(CC(c1ccccc1)c1ccccc1)N1CCN(C(c2ccccc2)c2ccccc2)CC1` (10 µM), the SARS-CoV-2 infection rate was 102% (inactive).
For `COc1cc(C[C@@H]2NCCc3cc(O)c(O)cc32)cc(OC)c1OC` [trimethoquinol] (10 µM), the SARS-CoV-2 infection rate was 99.5% (inactive).
With `CN(C)C(=O)C(=O)c1cn(C)c2cc(Cl)c(C(=O)N3CCC(Cc4ccc(F)cc4)CC3)cc12` (10 µM) the SARS-CoV-2 infection rate was 82% (inactive).
In the case of `C[C@H]1O[C@@H](O[C@H]2CC[C@@]3(C)[C@H](CC[C@@H]4[C@@H]3C[C@@H](O)[C@]3(C)[C@@H](C5=CC(=O)OC5)CC[C@]43O)C2)C[C@H](O)[C@@H]1O[C@H]1C[C@H](O)[C@H](O[C@H]2C[C@H](O)[C@H](O[C@@H]3O[C@H](CO)[C@@H](O)[C@H](O)[C@H]3O)[C@@H](C)O2)[C@@H](C)O1` [deslanoside] (0.833333 µM), the SARS-CoV-2 infection rate was 114% (inactive).
`CSc1ccccc1Nc1nc(N2CCNCC2)nc2c(NCC3CC3)ncnc12` (0.833333 µM) was tested, and the SARS-CoV-2 infection rate was 101% (inactive).
For `COc1ccccc1N1CCN(CCCCNC(=O)c2ccc3ccccc3c2)CC1` (10 µM), the SARS-CoV-2 infection rate was 94.5% (inactive).
In the case of `c1ccc(C(O[C@@H]2CCCN(CCc3ccc4c(c3)OCO4)C2)c2ccccc2)cc1` [zamifenacin] (10 µM), the SARS-CoV-2 infection rate was 96% (inactive).
In the case of `CCCS(=O)(=O)Nc1ccc(F)c(C(=O)c2c[nH]c3ncc(-c4ccc(Cl)cc4)cc23)c1F` [vemurafenib] (10 µM), the SARS-CoV-2 infection rate was 85.5% (inactive).
For `NC(=O)OCC(O)COc1ccc(Cl)cc1` (centres undefined) [chlorphensin-carbamate] (10 µM), the SARS-CoV-2 infection rate was 112% (inactive).
